VP16 counter: VP16 counterscreen qHTS for inhibitors of ROR gamma transcriptional activity; Drosophila S2 Gal4-VP16 UAS-luciferase, luminescence, 20 h; Potency, µM (titrated, usually from 53.6 µM), usual class: inhibitors; actives 3.5% (n = 310,000); AID 2546, 2010;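 further: Gal4-VP16 expression switched on by copper sulfate through the metallothionein promoter; nearly all actives have a fitted effect of over 50% in size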
RORgamma inh: qHTS for inhibitors of ROR gamma transcriptional activity; Nuclear receptor ROR-gamma (Mus musculus), P51450; Drosophila S2 Gal4-RORgamma UAS-luciferase reporter, 20 h; AID 2551, 2010; actives 5.4% (n = 310,000); Potency, µM (series often up to 53.6 µM), actives largely listed as inhibitors; further: nearly all actives have a fitted effect of over 60% in size
Target sequence (P51450 whole entry, looked up, the tested form may be a part): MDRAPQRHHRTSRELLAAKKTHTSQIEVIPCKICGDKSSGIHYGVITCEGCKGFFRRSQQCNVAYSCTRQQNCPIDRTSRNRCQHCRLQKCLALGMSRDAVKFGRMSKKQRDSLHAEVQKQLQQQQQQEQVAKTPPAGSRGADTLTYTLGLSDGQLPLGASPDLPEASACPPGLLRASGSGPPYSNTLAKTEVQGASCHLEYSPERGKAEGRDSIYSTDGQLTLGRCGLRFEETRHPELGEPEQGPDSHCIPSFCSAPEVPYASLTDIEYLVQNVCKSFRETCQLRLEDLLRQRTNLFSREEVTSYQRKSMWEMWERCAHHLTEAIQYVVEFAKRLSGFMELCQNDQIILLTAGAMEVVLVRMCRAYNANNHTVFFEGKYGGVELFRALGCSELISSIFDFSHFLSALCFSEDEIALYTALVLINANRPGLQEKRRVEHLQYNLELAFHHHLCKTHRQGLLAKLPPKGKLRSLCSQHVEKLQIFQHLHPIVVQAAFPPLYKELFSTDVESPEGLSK
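Compounds are pin-transferred onto Drosophila Schneider cells expressing a copper-inducible Gal4–ROR gamma transactivation domain fusion. After 1 hr, copper sulfate is added to 700 uM final; luciferase is read 20 hr later.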
Luc counter: Counterscreen for Luciferase (Kinase-Glo TM) Inhibition; actives 0.28% (n = 200,000); Kinase-Glo luciferase, ATP luminescence, 8 min; AID 1379, 2008; Potency, µM (doses to about 38.3 µM), actives largely listed as inhibitors; further: nearly all actives have a fitted effect of over 60% in size
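Luminescence was the read-out, taken after 8-minute incubation at ambient temperature. Luciferase turned over luciferin with 10 uM ATP in imidazole pH 7.2 buffer containing KCl, MgCl2, Tween 20 and BSA.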
Of the large screens only hits and unclear results are named; the others gave an inactive call. Shown are actives, neighbours in structure and some others; about 6.2% of the full set was active somewhere. The call rests on the fitted dose curve; in most records, active means well fitted curve in the direction sought with a large enough effect; inconclusive means small, poorly fitted or top-dose-only effect, or another doubt; inactive means no such curve, though single readings can be large; an effect the other way counts as inactive or inconclusive.

Cc1cccn2c(/C=N/OCc3cccc(F)c3)c(-c3ccc(Cl)cc3)nc12	RORgamma inh 2.24µM
COc1ccc(NC(=S)NC(C)Cc2cccs2)cc1 (stereo unspecified)	VP16 counter 2.8µM, RORgamma inh 14µM
Cc1nc([N+](=O)[O-])c(Br)n1CC(=O)c1ccccc1	VP16 counter inconclusive, RORgamma inh 3.98µM
CSc1nsc(SCC(=O)Nc2ccccc2C(=O)O)n1	none (no result: Luc counter)
COc1ccc(-c2nn(-c3ccccc3)cc2/C=N/O)cc1OC	VP16 counter 1.8µM, RORgamma inh 1µM (no result: Luc counter)
Cc1noc(C)c1-c1ccc2ncnc(N3CCC(C(=O)O)CC3)c2c1	none (no result: Luc counter)
COc1nc(-c2ccccc2)cc(C(F)(F)F)n1	none
CCOC(=O)c1ccc(-c2ccc(CO)o2)cc1	VP16 counter inconclusive, RORgamma inh 11µM
Nc1nc(Cl)nc2c1ncn2C1OC(CO)C(O)C1F (stereo unspecified)	VP16 counter inconclusive (no result: Luc counter)
Cc1cc(NC(=O)Nc2cccc3ccccc23)no1	none
COC(=O)C1=C(C)NC(=S)NC1c1ccc(-c2ccccc2C(=O)OC)o1 (stereo unspecified)	RORgamma inh 18µM
Fc1ccc(Cn2cc(C(=S)N3CCOCC3)c3ccccc32)cc1	VP16 counter inconclusive, RORgamma inh 8.91µM (no result: Luc counter)
COc1ccc(CSCCc2n[nH]c(=S)n2-c2ccccc2)cc1C	RORgamma inh inconclusive
S=C(NCCc1ccccn1)Nc1ccc(Cl)cc1Cl	VP16 counter inconclusive, RORgamma inh 5.01µM
CC1=C(C(=O)OC(C)C)C(c2ccsc2)NC(=O)N1C (stereo unspecified)	none
C=CCOC(=O)C1=C(C)NC(=S)NC1/C=C/c1ccccc1 (stereo unspecified)	VP16 counter 6.3µM, RORgamma inh 2.5µM
CC(=O)Oc1cc(C)c(OC(C)=O)c2ccccc12	none (no result: Luc counter)
CS(=O)(=O)N1CCN(c2ccc([N+](=O)[O-])c(SCc3ccco3)c2)CC1	none
Cc1cc(C)cc(/C=C/C2OCC(O)C2Oc2ccc(C3CCCC3)cc2)c1 (stereo unspecified)	none (no result: Luc counter)
COc1ccc(NC(=S)NC(=O)/C=C/c2ccco2)cc1	none
CC1CCN(C(=S)c2cn(Cc3cccc(F)c3)c3ccccc23)CC1	VP16 counter inconclusive, RORgamma inh 10µM
O=C(NC1CCCCC1)N1CCN(c2nc(-c3ccccc3)cs2)CC1	VP16 counter inconclusive, RORgamma inh 11µM
Cn1c(N=Nc2ccc(N3CCOCC3)cc2)[n+](C)c2ccccc21	Luc counter 13µM
COc1ccc(NC(=S)NC(=O)c2ccc(Br)o2)cc1	VP16 counter inconclusive, RORgamma inh 1µM
COc1ccc(-c2nc(-c3ccccc3)c(Nc3ccc4ccccc4c3)o2)cc1	RORgamma inh inconclusive
CSc1nc2ccc3nc(NC(=O)C4COc5ccccc5O4)sc3c2s1 (stereo unspecified)	RORgamma inh 10µM
Cc1cc(NC(=O)CCC(=O)N(CC(=O)NC2CCCC2)c2ccc(F)c(Cl)c2)no1	none (no result: Luc counter)
Cc1ccc(C)c(N(CC(=O)NCCSCc2ccco2)S(C)(=O)=O)c1	none
COc1ccc2nc(NC(=O)c3ccc(F)cc3)sc2c1	RORgamma inh 11.2µM (no result: Luc counter)
CC1(C)Cc2c(sc(NC(=O)c3ccc(C(=O)c4ccccc4)cc3)c2C(N)=O)C(C)(C)N1	VP16 counter 13µM, RORgamma inh inconclusive (no result: Luc counter)
CCC(C)NC(=O)c1csc2c1CCCCC2 (stereo unspecified)	none
O=C(N/N=C/c1c(O)ccc2ccccc12)c1ccc[n+](CCO)c1	none
CN(C)c1ccc(C(=S)N2CCOCC2)cc1Br	none
O=C(CSC1=NS(=O)(=O)c2ccccc21)Nc1ccccc1	VP16 counter 20µM, RORgamma inh inconclusive
Cc1occc1C(=O)N/N=C/c1cnn(C)c1C	VP16 counter inconclusive
Cc1csc(NC(=O)CN2C(=O)c3ccccc3C2=O)c1C(N)=O	none (no result: Luc counter)
Nc1nc2c(F)cccc2s1	none
O=C1C2=CC[C@H]3C(=O)N(C4CCCCC4)C(=O)[C@@H]3[C@@H]2[C@H](O)[C@@H]2O[C@H]12	VP16 counter inconclusive, RORgamma inh 2µM (no result: Luc counter)
CCOC(=O)CCC(=O)NNC(=O)COc1ccc(C(C)C)cc1Br	none
CCN(CC)S(=O)(=O)c1ccc(C(=O)Nc2nnc(C(C)C)s2)cc1	none
CCN1CCN(CC#CCOc2ccccc2OC)CC1	none (no result: Luc counter)
COc1ccc(C(=O)NCC(=O)N/N=C/c2ccc(C)o2)cc1OC	none (no result: Luc counter)
COc1ccc(CNC(=O)CSc2n[nH]c(N)n2)cc1	none (no result: Luc counter)
O=C(NCc1ccccn1)Nc1ccccc1Cl	none (no result: Luc counter)
O=C(c1ccc(Cl)nc1)N1CCC(Cc2ccccc2)CC1	RORgamma inh inconclusive (no result: Luc counter)
COCCCNC(=O)c1ccccc1-c1cc(C)no1	none (no result: Luc counter)
C=CCNC(=S)N/N=C/c1ccc(OCc2ccccc2Cl)cc1	VP16 counter 1.6µM, RORgamma inh 0.79µM
COc1ccc(C)cc1N(C(=O)c1ccc(C#N)cc1)C1=NC(C)(C)CS1	none (no result: Luc counter)
NC(=O)CC(NC(=O)c1ccc(Br)cc1)c1ccc(N2CCC(Cc3ccccc3)CC2)c([N+](=O)[O-])c1 (stereo unspecified)	VP16 counter 20µM (no result: Luc counter)
COc1ccc(NC(=O)C(=S)N2CCCC2)cc1	none
COCO[C@H]([C@@H](C)C=C(Br)Br)[C@@H](C)COCc1ccc(OC)cc1	none (no result: Luc counter)
CC(=O)Cc1cc2cc([N+](=O)[O-])ccc2oc1=O	none (no result: Luc counter)
COc1ccc(/C=N/NC(=O)c2cc(-c3cccnc3)nc3ccccc23)c(OC)c1	RORgamma inh inconclusive
Cc1ccc2nsnc2c1NS(=O)(=O)c1c(C)ccc2nsnc12	none
O=C(Nc1cccc(OC(=O)c2ccc(Br)o2)c1)c1ccccc1	none (no result: Luc counter)
CCOC(=O)c1ccc(NC(=O)c2cn(CCC#N)nc2-c2ccc3c(c2)OCCO3)cc1	none
COc1ccccc1-c1cc(C(=O)N/N=C\c2cnn(C)c2C)c2ccccc2n1	RORgamma inh inconclusive
COc1ccc(CCNC(=O)c2cc3c(=O)n4cccc(C)c4nc3n(Cc3ccco3)c2=N)cc1OC	VP16 counter 1.1µM, RORgamma inh 1.6µM (no result: Luc counter)
Cc1ccc(SCCN2CCN(CCc3ccccc3)CCC2=O)cc1	none (no result: Luc counter)
CS(=O)(=O)N1CCC(C(=O)Nc2ccccc2Sc2ccccc2)CC1	VP16 counter 5.62µM, RORgamma inh inconclusive
COc1cccc(C2=CC(c3ccc(N(C)C)cc3)n3nnnc3N2)c1 (stereo unspecified)	none
C/C(=N/Nc1ccc2ccccc2n1)c1ccccc1O	none (no result: VP16 counter, RORgamma inh)
Fc1ccc(-c2nc3n(n2)Cc2ccccc2-3)cc1	VP16 counter inconclusive, Luc counter 11.2µM
Cc1ccc(N(CC(=O)N2CC(=O)Nc3ccccc32)S(=O)(=O)c2ccc3c(c2)OCCO3)cc1	none
N#CCC(=O)N/N=C/c1coc2ccccc2c1=O	none (no result: Luc counter)
Cc1[nH]c2ccccc2c1C(=O)CSc1ccccc1	none
N#Cc1cccc(NC(=O)N2CC[C@@]3(CCCNC3)C2)c1	none
Cc1ccc(Sc2c([N+](=O)[O-])c(=O)n(C)c3ccccc23)cc1	VP16 counter 7.1µM, RORgamma inh 11µM (no result: Luc counter)
Cc1csc(NC(=O)c2cc(-c3ccncc3)nc3ccccc23)n1	none
C=C(C)COc1ccc(-c2ncnc(C(F)(F)F)c2-c2ccc(OC)cc2)c(O)c1	none (no result: Luc counter)
COc1cccc(-n2c(-c3cccc(S(=O)(=O)N(C)C)c3)n[nH]c2=S)c1	none

Compound activity deposited in PubChem BioAssay by National Center for Advancing Translational Sciences (NCATS).
